Experimental findings from PubChem BioAssay (EPA / NIEHS) are described below.

The target of experiment [1] is PGR (gene 5241) (UniProt P06401). Kind of experiment: TOX21_PR_BLA_Followup_Agonist_ratio: Tox21 HEK293 Progesterone Receptor (PR) Agonism Beta-lactamase Follow-Up Assay, Ratio (AID 2283933). In a few lines:
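Ratio-based beta-lactamase reporter signal after 16 hr compound treatment of PR-UAS-bla HEK293T cells at 37C. Substrate loading lasted 2 hr at room temperature.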

A short description of experiment [2]: TOX21_PR_BLA_Followup_Agonist_viability: Viability Assessment in the Tox21 HEK293 Progesterone Receptor (PR) Agonism Beta-lactamase Follow-Up Assay (AID 2283935).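 Note: signal loss means lower viability so actives are cytotoxic.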 In a few lines: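 Viability is read as CellTiter-Glo luminescence, where loss of signal indicates cytotoxicity. The cells are PR-UAS-bla HEK293T given compounds for 16 hr at 37C and 5% CO2, in the same wells used for the bla readout.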

Experiment [3] can be described thus: TOX21_PR_BLA_Followup_Antagonist_viability: Viability Assessment in the Tox21 HEK293 Progesterone Receptor (PR) Antagonism Beta-lactamase Follow-Up Assay (AID 2283936).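 Note: cells exposed to compound with R5020 agonist for 16 h; hits lower the luminescence signal meaning cytotoxicity.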 An outline of the steps: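 PR-UAS-bla HEK293T cells in medium with 2% charcoal-stripped FBS were treated with compounds plus R5020 for 16 hr at 37C. After the beta-lactamase read, CellTiter-Glo was added to the same wells and luminescence read after 30 min at room temperature.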

In experiment [4] the target is PGR (gene 5241) (UniProt P06401). Nature of the experiment: TOX21_PR_LUC_Followup_Agonist: Tox21 HEK293 Progesterone Receptor (PR) Agonism Luciferase Follow-Up Assay (AID 2283937; active = hit-call score of the fitted dose curve at least 0.9, where 1 is the maximum; inactive = score below 0.9). An outline of the steps: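 In HEK293 cells stably expressing PR-A with a luciferase reporter, compounds were incubated 16 h at 37C, and induced luminescence was quantified with ONE-Glo, multiplexed with cell viability.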

The target is the same in experiment [5]. Kind of experiment: TOX21_PR_LUC_Followup_Antagonist: Tox21 HEK293 Progesterone Receptor (PR) Antagonism Luciferase Follow-Up Assay (AID 2283938).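 Note: curve fitted upward as signal gain over DMSO baseline despite antagonist label.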 An outline of the steps: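 Luciferase reporter in HEK293-PR-A-luc cells: 16 h compound treatment at 37C, ONE-Glo luminescence detection, DMSO as negative control and baseline.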
Experiment [6] can be described thus: TOX21_PR_LUC_Followup_Antagonist_viability: Viability Assessment in the Tox21 HEK293 Progesterone Receptor (PR) Antagonism Luciferase Follow-Up Assay (AID 2283940). In a few lines:
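Loss of CellTiter-Glo ATP signal indicates cytotoxicity in HEK293-PR-A-luc cells grown in 10% charcoal-stripped FBS medium, seeded 3,000 per well and incubated 16 h with compound at 37C.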

Records with an inconclusive call do not appear. Calls of active or inactive are those of the source. Rule for the calls, unless noted: active = hit-call score of the fitted dose curve at least 0.9, where 1 is the maximum; inconclusive = response in the unintended direction; inactive = score below 0.9.

PGR (gene 5241), sequence (P06401 whole entry, looked up): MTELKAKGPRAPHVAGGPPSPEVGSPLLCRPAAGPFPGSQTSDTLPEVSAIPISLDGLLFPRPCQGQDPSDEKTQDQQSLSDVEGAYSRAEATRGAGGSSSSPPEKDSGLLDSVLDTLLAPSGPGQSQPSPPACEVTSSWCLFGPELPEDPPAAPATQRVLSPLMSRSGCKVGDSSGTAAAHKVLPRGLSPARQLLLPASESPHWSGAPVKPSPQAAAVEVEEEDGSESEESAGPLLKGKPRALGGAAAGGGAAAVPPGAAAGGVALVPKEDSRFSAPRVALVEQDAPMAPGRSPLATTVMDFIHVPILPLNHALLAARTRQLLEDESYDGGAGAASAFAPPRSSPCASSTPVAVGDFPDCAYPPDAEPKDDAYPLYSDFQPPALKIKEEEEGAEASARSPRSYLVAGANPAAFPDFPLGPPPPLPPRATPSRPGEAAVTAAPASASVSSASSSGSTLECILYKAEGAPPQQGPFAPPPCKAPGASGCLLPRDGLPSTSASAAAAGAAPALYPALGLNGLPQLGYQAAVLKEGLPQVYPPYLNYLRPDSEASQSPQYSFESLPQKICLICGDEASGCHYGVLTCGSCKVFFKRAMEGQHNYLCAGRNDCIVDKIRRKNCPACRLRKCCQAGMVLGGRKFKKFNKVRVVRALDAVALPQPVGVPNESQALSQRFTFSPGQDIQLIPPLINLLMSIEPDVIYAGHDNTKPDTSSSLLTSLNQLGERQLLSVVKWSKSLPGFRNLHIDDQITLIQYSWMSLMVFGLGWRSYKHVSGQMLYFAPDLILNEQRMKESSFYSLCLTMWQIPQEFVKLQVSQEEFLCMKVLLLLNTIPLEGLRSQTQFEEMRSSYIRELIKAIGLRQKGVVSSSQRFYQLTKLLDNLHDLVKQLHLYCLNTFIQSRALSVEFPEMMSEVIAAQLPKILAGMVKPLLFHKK

A word on the AC50: it is the midpoint of the concentration-response curve, whichever way the signal moves. As for `CCC(=O)Oc1ccc2c(c1)CC[C@@H]1[C@@H]2CC[C@@]2(C)[C@H]1C[C@@H](OC(=O)CC)[C@@H]2OC(=O)CC`, the result (in the experiment with PGR (gene 5241) [1]; in experiment [2]; in experiment [3]; with PGR (gene 5241) [5]; in experiment [6]) was inactive. In the experiment with PGR (gene 5241) [4], the AC50 was 16.8 µM (active).
`C[C@@H]1C[C@H]2[C@@H]3CCC4=CC(=O)C=C[C@]4(C)[C@@]3(F)[C@@H](O)C[C@]2(C)[C@@]1(O)C(=O)COC(=O)c1ccncc1`: the AC50 is 26.1 µM (active) in the experiment with PGR (gene 5241) [1] and 0.51 µM (active) with PGR (gene 5241) [4]. Moreover, the outcome in experiment [2], in experiment [3] and in experiment [6] was inactive.
